B1: il2ra_site1_3nfp_normal_mot_HHH_b1_05523_000000027_0001_1_19_H_._HHH_b1_07881_af2_0001_0000100003_0000001_0_af2pred_0001_af2pred_1 (protein)
chain: SSSSTEVSRRVLELIEEALELAQNGNPEEAEEVLREALKLAEEAGNESTARFIRKALEQSSSSSS
B2: il2ra_site1_3nfp_sap_10_mot_cc4219192d8ccd35c40e7b68f9a57604_0001_af2_000000124_0001_16_32_H_._HHH_b2_07250_0001_0000100001_0000001_0_0001 (protein)
chain: SSSSSEIEEEVRELLEEAEQLLKEGDWEEAAKVVEEAMKLASQANDDELDQLIMEWVRKLSSSSS
B3: il2ra_site1_3nfp_sap_18_mot_HHH_b2_03549_000000219_0001_1_18_H_._HHH_b1_06169_0001_0000200013_0000001_0_0001 (protein)
chain: NDERVASKLVEEAARSAGVDEVEVSVSNGTLHVEVSGGDRAARRVEEAAKQIAEWLGVEVEVTFE
B4: il2ra_site1_3nfp_normal_mot_HHH_b1_01231_af2_000000170_0001_1_16_H_._HHH_b1_02076_0001_0000200037_0000001_0_af2pred_0001_af2pred_1_swapped (protein)
chain: SSSSSSREELELKERVLRLLARIRDPEEARRVLEEAEELAKELGDERLLEELEKLLKRLGSSSSS
B5: il2ra_site2_3nfp_sap_21_mot_HHH_b1_06577_af2_000000152_0001_20_36_H_._HHH_b2_07686_0001_0000600063_0000001_0_0001 (protein)
chain: SSSSDEDEERVEKLIEEIERLLEEGDRDEAARLLLEATELAARINNDELARKLLELFLKIQSSSS
B6: il2ra_site2_3nfp_normal_mot_HHH_b1_03851_000000147_0001_21_38_H_._HHH_b1_04525_0001_0000600036_0000001_0 (protein)
chain: SSSSDEERREARELFEELQELLEENDKHAVFEVLMELFELAARTGDEEAARLVLEIYAQLRSSSS
B7: il2ra_site2_2erj_sap_10_mot_HHH_b1_08207_af2_000000250_0001_43_57_H_._HHH_b2_03076_0001_0000100015_0000001_0_0001 (protein)
chain: SSSSDWLHRLYELANRITELASRGNPEEAREVLEELQELAEEANSDNAKWVAEALEKHLNSSSSS
B8: il2ra_site2_3nfp_sap_16_mot_HHH_b1_03316_000000041_0001_39_56_H_._702997820559c2f17efcc64b63c1c749_0001_1_0001_0000200016_0000001_0_0001_af2pred_0001_1_af2pred_ … (protein)
chain: DSEKELFKEALEEGDPALIDAVALAIALAERGKPPEEIEKSVERWLRAQGVPPEEIEEILELLRK
B9: il2ra_site2_3nfp_normal_mot_HHH_b2_01406_000000272_0001_41_55_H_._HHH_b2_00362_0001_0000600032_0000001_0 (protein)
chain: SSSSSDEEEEELEERLEKALEEGDKHLAAQLAAELSELLARLNDPETAVRLAVKVLEFVLSSSSS
B10: il2ra_site2_3nfp_sap_26_mot_HHH_b1_07277_000000260_0001_23_39_H_._HHH_eva_0486_af2_0001_0000400016_0000001_0_0001 (protein)
chain: SAELARRIVELVRRGDPVAEALFALLADVAYKGDPELERLLEEALEALERGNPEEAEEIVRKALK
B11: il2ra_site1_2b5i_sap_17_mot_143f78fc0439b137266e145e81963a82_0001_1_af2_000000250_0001_37_51_H_._2548690152cc24afdf538b66510d0e06_0001_0001_0000200012_0000001_0 … (protein)
chain: SSSSDEKYDEVERLFKKALELRRAGKKEEAKEVLEEALKIAEEAKDEKLVEELKRFLELLSSSSS
B12: il2ra_site2_2erj_normal_mot_HHH_b1_00210_af2_000000043_0001_43_57_H_._HHH_b1_00702_0001_0000100006_0000001_0 (protein)
chain: SSSSDREEVEELLKELEEAYEEGDEEKFEELASRASVLIFQIGDFELWSELAELFAKLNKSSSSS
B13: il2ra_site1_2b5i_normal_mot_HHH_b1_08745_af2_000000166_0001_39_57_H_._HHH_b1_02799_0001_0000100008_0000001_0_af2pred_dldesign_0_af2pred (protein)
chain: SSSSSPEGKEVLRLLEEAEAALKAGDEAGARALLEKALEIAKKAKSNLFVKFVEAALKALESSSS
B14: il2ra_site1_1z92_sap_15_mot_HHH_b2_05498_000000253_0001_19_35_H_._HHH_b1_00069_0001_0001500068_0000001_0_0001_af2pred_0001_af2pred_1 (protein)
chain: SEEEEHIRELIEQIPDPELAEAIKKDFEQALERGIPPERVVRALLRAARLDGDPHAEELLEKALR
B15: il2ra_site1_2b5i_sap_11_mot_HHH_b1_06900_af2_000000048_0001_21_36_H_._a1725d017d863e7f4c76c21e96fab134_0001_1_af2_0001_0000100009_0000001_0_0001_af2pred_0001_af … (protein)
chain: SSSSSTLAQKAAELLEEANEADRNGDPEEARKLLEEAEKIAEEAGSKSLLRSIRVALEQLSSSSS
B16: il2ra_site1_1z92_sap_14_mot_HHH_b1_05862_af2_000000270_0001_22_38_H_._HHH_b1_06212_0001_0000200007_0000001_0_0001_af2pred_0001_af2pred_1 (protein)
chain: SSSSSDLEELIEEIARELAEENNDEDLREELEKAAERLKKLGTSHERARKILEKLVKAARSSSSS
B17: il2ra_site2_3nfp_normal_mot_HHH_b2_07840_000000026_0001_18_34_H_._HHH_b1_00954_0001_0000200021_0000001_0 (protein)
chain: SSSSDLEERLRELLEELEELVKEGDEERFREVAREVIQLVYENNDHEAFAKLADLLYLIESSSSS
B18: il2ra_site1_1z92_normal_mot_c9a8daa1dfea21d1414aecde54be4f54_0001_1_af2_000000024_0001_32_46_H_._15f70e71ac3214bf43105af5abf4654e_0001_1_af2_0001_0000300029_000 … (protein)
chain: DEEAARKDLEFALKQGIPPRSVVRAVLLALEHELGDPEEALEVIERAIKLLNDPELEEVVEKLKP
B19: il2ra_site1_2b5i_sap_21_mot_HHH_b2_08159_000000245_0001_1_21_H_._8ad9ac091cb40d3f9ee7ab2e9a3a3379_0001_0001_0000400039_0000001_0_0001_af2pred_0001_af2pred_1 (protein)
chain: SSSSSELLEEAFELLEEADELAKKGNDEEAEKVLREAEELLEKAGNPSLLRLVRAALRLTSSSSS
B20: il2ra_site2_3nfp_normal_mot_HHH_b1_05627_af2_000000038_0001_43_56_H_._HHH_b1_05526_af2_0001_0000100005_0000001_0 (protein)
chain: SSSSDKAEEYVRAAMEAARYALEDGNPEVARRSLELARQLAESLGNEELREEVEELLQELSSSSS

A selection follows. The hit rate among all sequences tested is not known here. Unmarked numbers belong to inactive results.

The record followed here is publication PMC10163288.

Chain of il2ra, P01589 (P01589 whole entry): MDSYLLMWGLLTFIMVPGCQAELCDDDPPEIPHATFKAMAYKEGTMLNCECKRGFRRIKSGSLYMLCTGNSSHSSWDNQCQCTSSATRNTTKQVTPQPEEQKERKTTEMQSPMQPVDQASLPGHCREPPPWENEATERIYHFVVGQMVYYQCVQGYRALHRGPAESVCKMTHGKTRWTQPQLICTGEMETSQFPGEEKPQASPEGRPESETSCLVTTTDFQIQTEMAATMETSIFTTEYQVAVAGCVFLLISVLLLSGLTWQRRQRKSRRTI

This assay addresses il2ra, P01589. Description: yeast display titration.
For the molecule B1, the “apparent Kd” value was “no binding seen”.

Turning to B2, the “apparent Kd” value is “no binding seen”.

Regarding B3, the “apparent Kd” value is “no binding seen”.

B4: the “apparent Kd” value was “no binding seen”.

For the molecule B5, the “apparent Kd” value is “no binding seen”.

For B6, the “apparent Kd” value is “no binding seen”.

Take B7: the “apparent Kd” value was “no binding seen”.

As to B8, the “apparent Kd” value was “no binding seen”.

Regarding B9, the “apparent Kd” value is “no binding seen”.

In the case of B10, the “apparent Kd” value was “no binding seen”.

For the molecule B11, the “apparent Kd” value was “no binding seen”.

Consider B12, for which the “apparent Kd” value was “no binding seen”.

Turning to B13, the “apparent Kd” value was “no binding seen”.

On to B14, for which the “apparent Kd” value was “no binding seen”.

Take B15: the “apparent Kd” value is “no binding seen”.

For B16, the “apparent Kd” value was “no binding seen”.

Turning to B17, the “apparent Kd” value was “no binding seen”.

Regarding B18, the “apparent Kd” value is “no binding seen”.

In the case of B19, the “apparent Kd” value is “no binding seen”.

Consider B20, for which the “apparent Kd” value is “no binding seen”.
